ADAM17 inh – ADAM17 inhibitors, primary screen, biochemical, QFRET | inhibition, % at 6.95 µM | hit rate 0.83% among 370,000 | recombinant ADAM17, EDANS/DABCYL FRET peptide cleavage | AID 720648, 2013 | Disintegrin and metalloproteinase domain-containing protein 17 (Homo sapiens), P78536;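 active = inhibition above the mean of compounds lying between control limits plus 3 SD, set per campaign, cut at about 8.5% in these data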
Target sequence (P78536 215-824 limits assumed): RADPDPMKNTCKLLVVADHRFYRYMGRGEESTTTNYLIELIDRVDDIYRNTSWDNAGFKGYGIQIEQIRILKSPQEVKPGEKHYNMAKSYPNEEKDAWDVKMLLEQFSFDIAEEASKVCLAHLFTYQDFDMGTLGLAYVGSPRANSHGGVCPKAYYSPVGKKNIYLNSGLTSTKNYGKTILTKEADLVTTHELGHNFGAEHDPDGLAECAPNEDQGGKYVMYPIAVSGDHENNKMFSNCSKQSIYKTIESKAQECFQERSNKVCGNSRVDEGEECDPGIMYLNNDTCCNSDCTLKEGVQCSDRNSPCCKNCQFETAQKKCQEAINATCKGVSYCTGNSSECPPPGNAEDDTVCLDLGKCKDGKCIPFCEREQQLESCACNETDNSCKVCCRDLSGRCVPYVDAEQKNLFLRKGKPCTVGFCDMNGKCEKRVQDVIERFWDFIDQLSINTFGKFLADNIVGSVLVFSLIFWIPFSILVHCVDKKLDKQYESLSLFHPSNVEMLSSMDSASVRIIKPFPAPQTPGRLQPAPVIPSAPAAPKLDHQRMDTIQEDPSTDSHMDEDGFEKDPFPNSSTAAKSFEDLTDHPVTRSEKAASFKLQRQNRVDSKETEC
proKLK7 act – proKLK7 zymogen activators, primary screen, biochemical, fluorescence intensity; purified proKLK7, EDANS-DABCYL substrate fluorescence; 100% is mature enzyme control, 0% vehicle; hit rate 0.9% among 370,000; Kallikrein-7 (Homo sapiens), P49862; activation, % at 7 µM;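 active = activation above the mean of all tested compounds plus 3 SD, computed per campaign excluding outliers beyond control limits, cut at about 13% in these data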
ADAM10 inh – human ADAM10 inhibitors, primary screen, biochemical, QFRET, HTS | Disintegrin and metalloproteinase domain-containing protein 10 (Homo sapiens), O14672 | recombinant ADAM10, EDANS/DABCYL FRET peptide cleavage, 3 h | inhibition, % at 7 µM | hit rate 0.62% among 370,000;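 active = inhibition above a per-campaign cutoff equal to the mean of compounds falling between control-based bounds plus 3 SD, cut at about 20% in these data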
rCAG binder – binders of r(CAG) RNA repeats, primary screen, biochemical, fluorescence; r(CAG) RNA repeat, TO-PRO-1 dye displacement fluorescence; inhibition, % at 3 µM; hit rate 1.3% among 370,000;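 active = inhibition above the plate cutoff, the mean of all test compounds on that plate plus 3 SD, cut at about 35% in these data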;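 also: higher means more dye released from RNA so lower well fluorescence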
MPTP inh – mitochondrial permeability transition pore inhibitors, primary screen, biochemical, isolated mouse mitochondria, absorbance | Ca2+ swelling absorbance, 30 min | inhibition, % at 10 µM | hit rate 1.4% among 360,000 | AID 602449, 2012;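 active = inhibition of 50% or more, scaled per plate between neutral and stimulator controls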
DSG3 Ab inh – inhibitors of pemphigus antibody binding to DSG3, primary screen, biochemical, bead-based, flow cytometry, scFv-GFP; Desmoglein-3 (Homo sapiens), P32926; DSG3-coupled beads, scFv-anti-DSG3-GFP binding; active compounds read low; binding (percent of control), % at 10 µM; hit rate 0.48% among 310,000;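 active = binding more than 3 SD below its plate's average and above zero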;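 also: hits lower antibody fragment binding to DSG3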
Rh123 counter – fluorescence retest of MPTP screen hits in isolated mitochondria, single concentration; shares compounds with MPTP inh; membrane potential, Rhodamine 123 fluorescence; inhibition, % at 10 µM; hit rate 78% among 5,000; AID 624504, 2012; in the data active = inhibition above about 22%
MPTP swell DR – mitochondrial permeability transition pore inhibitors, dose response, biochemical, absorbance, uHTS hits. shares compounds with MPTP inh. IC50, µM. isolated mitochondria swelling. hit rate 58% among 780; in the data active = IC50 below about 20 µM
MPTP counter DR – fluorescent counter-screen in isolated mitochondria, dose response, counter-screen for MPTP inhibitor project, biochemical, fluorescence, uHTS hits | shares compounds with MPTP inh | isolated mitochondria counterscreen, fluorescence read-out | IC50, µM | AID 651564, 2012 | hit rate 49% among 780; in the data active = IC50 below about 80 µM
Large screens that a line does not name were inactive (follow-up assays come after a bar, where shown). Compounds with a hit are over-represented: about 4.7% of the library has one in this group of screens.

O=S(=O)(NCCN1CCOCC1)c1ccc(Oc2ccccc2Cl)cc1	MPTP inh 75 | Rh123 counter 35
O=C(N/N=C/c1cc(Cl)cc([N+](=O)[O-])c1O)c1ccccc1NS(=O)(=O)c1cccs1	MPTP inh 84 | Rh123 counter 26
COc1ccc(-n2c(SCC(=O)Nc3ccccc3-c3ccccc3)nnc2-c2ccccc2)cc1	none (no result: MPTP inh, DSG3 Ab inh)
O=C(Nc1cc(Sc2nc3ccccc3s2)cc([N+](=O)[O-])c1)c1cccc(F)c1F	MPTP inh 94 | Rh123 counter 71
CC(=O)c1cccc(NC(=O)Nc2csc3c2CCCC3)c1	MPTP inh 80 | Rh123 counter 94
CC(C)(C)C(=O)Nc1ccc(Sc2ccc([N+](=O)[O-])cc2)cc1	MPTP inh 95.6 | Rh123 counter 93.4
COC(=O)[C@@]12CCCCC=C1N(CCc1ccc(Cl)cc1)C(=O)[C@H]2CC(=O)NCC1CCCCC1	none (no result: MPTP inh, DSG3 Ab inh)
C[n+]1ccccc1/C=C1\Sc2ccccc2N1CCO	none
COC(=O)c1ccc(N2CCN(S(=O)(=O)c3ccc4ccccc4c3)CC2)c([N+](=O)[O-])c1	MPTP inh 72 | Rh123 counter 57
C[C@@H]1COc2cc(N3CCCC3)ccc2S(=O)(=O)N1	none (no result: MPTP inh, DSG3 Ab inh)
CNC(=S)N/N=C/c1ccc(-c2ccc(Cl)c([N+](=O)[O-])c2)o1	none
Cc1ccc(S(=O)(=O)/N=C(/Nc2ccc([N+](=O)[O-])cc2)c2ccccc2)cc1	none (no result: DSG3 Ab inh)
Cc1ccc(OC(C)C(=O)N=Nc2c(O)[nH]c3ccc([N+](=O)[O-])cc23)cc1 (stereo not drawn)	MPTP inh 73 | Rh123 counter 68
CCOC(=O)C1(Cc2ccc(Cl)cc2)CCN(C(C)Cc2ccc(O)c(OC)c2)CC1 (stereo not drawn)	MPTP inh 95 | Rh123 counter 95
COc1cc(S(=O)(=O)N2CCN(Cc3ccc4c(c3)OCO4)CC2)c(C)cc1C	none
COc1ccccc1-n1cnc2cc(NS(=O)(=O)c3ccc(Br)cc3)ccc21	MPTP inh 54.9 | Rh123 counter 50.2
CSc1ccccc1NC(=O)Nc1ccc(F)c(Cl)c1	MPTP inh 93 (no result: DSG3 Ab inh) | Rh123 counter 75
C[C@H](NC(=O)c1nc[nH]c1C(=O)NCc1ccccc1)C(=O)OC(C)(C)C	none
O=C(NC1CCCC1)[C@@H]1CCCN1C(=O)[C@@H](NS(=O)(=O)c1ccc(F)cc1F)C1CCCCC1	none (no result: MPTP inh, DSG3 Ab inh)
Cc1cccc(-n2ncc3c(Nc4ccc(F)cc4)ncnc32)c1	none
CC(C)(C)Nc1nc2nonc2nc1NC(C)(C)C	MPTP inh 93.2 | Rh123 counter 99.1
CCn1c(SCC(=O)NN=Cc2ccc(C(=O)O)cc2)nc2ccccc21	none (no result: MPTP inh, DSG3 Ab inh)
O=C(Nc1ccc([N+](=O)[O-])cc1)Nc1ccc2[nH]c(=O)[nH]c2c1	MPTP inh 82 | Rh123 counter 71
CCN(CC)c1ccc(N=Cc2ccc(N(CC)CC)cc2O)cc1	MPTP inh 77 | Rh123 counter inactive
COc1cccc(OC)c1C(=O)OCc1c(-c2ccccc2)ncc2ccccc12	none

Screening data: PubChem, several laboratories
